We go through 34 targets from the supplement of paper PMC10849652.

Targets with a hit are over-represented here; the source holds about 8,800 in all. About 0.5% of all pairs of compound and target were hits.

UniProt P43246, sequence (P43246 whole entry, looked up): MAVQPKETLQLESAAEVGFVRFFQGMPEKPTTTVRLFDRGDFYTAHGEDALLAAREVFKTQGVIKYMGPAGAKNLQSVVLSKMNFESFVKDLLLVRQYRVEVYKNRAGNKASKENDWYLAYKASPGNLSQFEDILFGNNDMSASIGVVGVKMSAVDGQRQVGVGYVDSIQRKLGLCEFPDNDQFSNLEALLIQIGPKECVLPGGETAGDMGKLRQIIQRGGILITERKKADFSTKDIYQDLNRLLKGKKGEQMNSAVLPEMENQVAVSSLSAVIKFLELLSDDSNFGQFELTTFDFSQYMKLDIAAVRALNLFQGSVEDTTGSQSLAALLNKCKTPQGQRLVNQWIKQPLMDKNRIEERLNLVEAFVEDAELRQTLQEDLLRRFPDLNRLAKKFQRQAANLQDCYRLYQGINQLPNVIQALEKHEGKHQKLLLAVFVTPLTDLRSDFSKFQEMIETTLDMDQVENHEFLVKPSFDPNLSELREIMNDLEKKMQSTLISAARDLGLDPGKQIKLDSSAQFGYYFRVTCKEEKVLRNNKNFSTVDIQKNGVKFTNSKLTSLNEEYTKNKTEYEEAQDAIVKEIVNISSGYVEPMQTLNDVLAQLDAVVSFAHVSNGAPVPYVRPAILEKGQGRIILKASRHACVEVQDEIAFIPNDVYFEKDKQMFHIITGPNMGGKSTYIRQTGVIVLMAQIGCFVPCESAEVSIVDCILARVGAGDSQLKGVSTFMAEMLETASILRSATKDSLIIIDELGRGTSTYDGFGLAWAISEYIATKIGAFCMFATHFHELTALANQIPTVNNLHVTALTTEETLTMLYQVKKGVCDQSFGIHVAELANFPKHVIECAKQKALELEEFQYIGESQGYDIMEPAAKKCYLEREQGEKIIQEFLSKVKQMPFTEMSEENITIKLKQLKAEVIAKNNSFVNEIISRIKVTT
UniProt Q5TEU4, sequence (Q5TEU4 whole entry, looked up): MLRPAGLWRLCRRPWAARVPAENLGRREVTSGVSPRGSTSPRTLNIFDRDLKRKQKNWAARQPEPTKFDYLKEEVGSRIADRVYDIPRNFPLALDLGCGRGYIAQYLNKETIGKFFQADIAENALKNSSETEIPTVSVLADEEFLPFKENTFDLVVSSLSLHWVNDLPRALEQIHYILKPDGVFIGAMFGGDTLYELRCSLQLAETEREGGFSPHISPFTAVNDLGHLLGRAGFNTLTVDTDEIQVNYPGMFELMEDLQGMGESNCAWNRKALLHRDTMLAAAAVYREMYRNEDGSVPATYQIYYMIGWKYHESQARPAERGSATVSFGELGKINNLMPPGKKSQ
UniProt Q9Y5B6, sequence (Q9Y5B6 whole entry, looked up): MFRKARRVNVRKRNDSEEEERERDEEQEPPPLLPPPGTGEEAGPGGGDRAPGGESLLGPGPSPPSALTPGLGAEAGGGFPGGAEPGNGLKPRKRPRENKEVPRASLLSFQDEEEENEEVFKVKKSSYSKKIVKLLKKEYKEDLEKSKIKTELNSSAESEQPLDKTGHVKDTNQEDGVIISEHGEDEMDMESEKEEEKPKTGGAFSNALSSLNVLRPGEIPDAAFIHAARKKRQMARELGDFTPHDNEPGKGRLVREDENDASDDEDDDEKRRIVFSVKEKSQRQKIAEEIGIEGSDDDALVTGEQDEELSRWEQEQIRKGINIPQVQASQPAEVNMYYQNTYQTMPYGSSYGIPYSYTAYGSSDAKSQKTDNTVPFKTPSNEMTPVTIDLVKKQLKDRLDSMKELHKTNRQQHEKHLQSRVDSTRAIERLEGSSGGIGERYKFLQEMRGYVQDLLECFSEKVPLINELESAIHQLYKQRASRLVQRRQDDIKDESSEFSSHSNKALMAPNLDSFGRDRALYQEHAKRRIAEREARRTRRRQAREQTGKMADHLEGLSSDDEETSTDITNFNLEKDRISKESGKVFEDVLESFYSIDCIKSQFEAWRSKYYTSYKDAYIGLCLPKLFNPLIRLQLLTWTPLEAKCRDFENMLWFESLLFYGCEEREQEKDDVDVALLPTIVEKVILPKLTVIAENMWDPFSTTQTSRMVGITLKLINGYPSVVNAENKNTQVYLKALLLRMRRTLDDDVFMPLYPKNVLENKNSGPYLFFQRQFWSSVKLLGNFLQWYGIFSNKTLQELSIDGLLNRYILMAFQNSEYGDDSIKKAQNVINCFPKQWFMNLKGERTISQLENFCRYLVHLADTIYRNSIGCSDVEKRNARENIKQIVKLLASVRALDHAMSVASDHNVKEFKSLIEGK
UniProt Q9BXW6, sequence (Q9BXW6 whole entry, looked up): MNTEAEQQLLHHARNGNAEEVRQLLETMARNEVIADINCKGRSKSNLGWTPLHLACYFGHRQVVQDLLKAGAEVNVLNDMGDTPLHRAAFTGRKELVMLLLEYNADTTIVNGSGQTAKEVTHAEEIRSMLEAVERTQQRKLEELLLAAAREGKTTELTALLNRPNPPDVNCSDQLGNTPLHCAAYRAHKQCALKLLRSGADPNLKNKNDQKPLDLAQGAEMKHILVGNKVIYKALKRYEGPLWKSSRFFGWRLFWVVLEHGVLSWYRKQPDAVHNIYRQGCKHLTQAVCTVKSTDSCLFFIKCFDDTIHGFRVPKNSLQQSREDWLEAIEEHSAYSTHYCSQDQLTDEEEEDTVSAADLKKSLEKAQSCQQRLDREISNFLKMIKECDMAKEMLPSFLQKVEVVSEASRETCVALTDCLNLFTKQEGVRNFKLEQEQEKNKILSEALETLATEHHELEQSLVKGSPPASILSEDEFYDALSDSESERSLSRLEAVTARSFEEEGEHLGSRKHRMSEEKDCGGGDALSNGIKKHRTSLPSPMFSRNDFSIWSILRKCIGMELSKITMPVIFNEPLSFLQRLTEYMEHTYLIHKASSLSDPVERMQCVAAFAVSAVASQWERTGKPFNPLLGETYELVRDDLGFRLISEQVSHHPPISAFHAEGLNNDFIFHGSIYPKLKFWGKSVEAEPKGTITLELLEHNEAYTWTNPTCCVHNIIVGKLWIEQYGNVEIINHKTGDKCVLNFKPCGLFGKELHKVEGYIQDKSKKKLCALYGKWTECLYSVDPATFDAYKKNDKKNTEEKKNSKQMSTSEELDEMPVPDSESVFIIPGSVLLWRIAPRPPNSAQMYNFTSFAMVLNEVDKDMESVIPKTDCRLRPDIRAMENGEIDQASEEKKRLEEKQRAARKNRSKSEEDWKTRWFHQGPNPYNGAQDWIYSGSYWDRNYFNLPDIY
UniProt P53370, sequence (P53370 whole entry, looked up): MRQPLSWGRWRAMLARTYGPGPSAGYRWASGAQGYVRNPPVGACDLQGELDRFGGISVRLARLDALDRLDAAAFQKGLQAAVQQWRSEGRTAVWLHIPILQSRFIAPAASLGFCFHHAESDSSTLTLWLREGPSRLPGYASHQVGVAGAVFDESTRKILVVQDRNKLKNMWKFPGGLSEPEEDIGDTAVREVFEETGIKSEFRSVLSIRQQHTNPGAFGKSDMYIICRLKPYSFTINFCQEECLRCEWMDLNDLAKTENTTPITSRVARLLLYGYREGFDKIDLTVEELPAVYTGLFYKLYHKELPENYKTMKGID
UniProt Q9NZT2, sequence (Q9NZT2 whole entry, looked up): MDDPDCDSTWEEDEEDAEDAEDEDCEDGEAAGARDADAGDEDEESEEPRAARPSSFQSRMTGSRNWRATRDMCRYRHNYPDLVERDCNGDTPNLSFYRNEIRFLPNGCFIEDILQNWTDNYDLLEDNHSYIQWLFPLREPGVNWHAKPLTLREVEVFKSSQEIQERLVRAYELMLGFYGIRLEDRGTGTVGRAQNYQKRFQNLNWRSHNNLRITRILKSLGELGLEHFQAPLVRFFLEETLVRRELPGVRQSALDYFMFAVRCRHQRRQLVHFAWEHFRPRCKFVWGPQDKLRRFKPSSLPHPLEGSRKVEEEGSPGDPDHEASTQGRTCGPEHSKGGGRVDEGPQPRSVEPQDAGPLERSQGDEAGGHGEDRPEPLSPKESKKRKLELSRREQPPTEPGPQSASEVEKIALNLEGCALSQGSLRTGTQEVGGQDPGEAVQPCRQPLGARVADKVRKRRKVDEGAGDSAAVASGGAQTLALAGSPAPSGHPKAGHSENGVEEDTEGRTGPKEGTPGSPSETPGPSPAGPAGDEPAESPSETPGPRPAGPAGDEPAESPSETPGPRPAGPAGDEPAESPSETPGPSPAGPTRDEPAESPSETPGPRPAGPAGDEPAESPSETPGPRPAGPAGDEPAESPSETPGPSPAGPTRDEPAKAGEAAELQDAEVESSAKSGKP
UniProt P10244, sequence (P10244 whole entry, looked up): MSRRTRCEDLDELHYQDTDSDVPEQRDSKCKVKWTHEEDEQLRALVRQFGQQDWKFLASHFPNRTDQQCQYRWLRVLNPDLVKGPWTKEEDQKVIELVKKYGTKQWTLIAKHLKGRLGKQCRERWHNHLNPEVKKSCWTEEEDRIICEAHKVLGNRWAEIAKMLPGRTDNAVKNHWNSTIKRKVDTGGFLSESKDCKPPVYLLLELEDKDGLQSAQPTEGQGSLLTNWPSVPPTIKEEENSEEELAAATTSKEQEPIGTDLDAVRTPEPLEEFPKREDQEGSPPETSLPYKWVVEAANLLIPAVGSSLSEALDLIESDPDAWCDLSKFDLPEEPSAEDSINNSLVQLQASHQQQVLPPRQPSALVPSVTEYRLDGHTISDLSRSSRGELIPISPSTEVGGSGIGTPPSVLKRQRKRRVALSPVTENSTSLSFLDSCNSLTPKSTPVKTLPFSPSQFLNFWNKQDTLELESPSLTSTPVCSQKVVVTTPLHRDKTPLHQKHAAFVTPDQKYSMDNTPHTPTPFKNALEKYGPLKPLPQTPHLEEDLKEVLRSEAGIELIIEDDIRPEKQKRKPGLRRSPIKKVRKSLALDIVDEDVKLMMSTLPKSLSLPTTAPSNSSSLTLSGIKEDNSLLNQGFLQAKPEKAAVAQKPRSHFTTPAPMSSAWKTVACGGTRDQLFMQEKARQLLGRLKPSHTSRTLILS
UniProt P84157, sequence (P84157 whole entry, looked up): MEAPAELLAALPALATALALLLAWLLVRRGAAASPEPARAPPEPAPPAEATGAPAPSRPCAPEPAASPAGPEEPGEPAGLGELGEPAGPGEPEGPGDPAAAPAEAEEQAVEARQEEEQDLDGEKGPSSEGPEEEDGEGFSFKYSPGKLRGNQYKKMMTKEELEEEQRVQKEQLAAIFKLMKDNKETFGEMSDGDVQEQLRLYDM

Compound in one assay: CC1=C(SC2=C1C(=N[C@H](C3=NN=C(N32)C)CC(=O)N)C4=CC=C(C=C4)Cl)C
The experiment in a line: log2 fold change, soluble protein after heating vs DMSO (PISA); higher = thermal stabilisation; K562 lysate, 10 uM; active = over 0.2 and 3.5 SD of the protein, either way, in both replicates (recomputed). In a few lines: (§1)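 Soluble protein was defined as the supernatant remaining after 21,000xg for 90 min, following pooling of heated aliquots and adjustment to 0.5% NP-40 at 4°C. Before that, crude K562 extract at 1 mg/mL protein in PBS pH 7.4 with 1 mM MgCl2 was treated with 10 μM compound for 30 min and heated for 3 min across 48°C-58°C. Quantification used TMTpro 16plex LC-MS/MS with channel sums equalised, and values are log-two fold changes in thermal stability relative to solvent controls from duplicates.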
For MYLK (UniProt Q15746), the log2 fold change was -0.161 (inactive).
Still for that read-out and setting: for NDUFAF5 (UniProt Q5TEU4) the value was 0.016 (inactive); for MSH2 (UniProt P43246), -0.006 (inactive); for OSBPL1A (UniProt Q9BXW6), 0.007 (inactive).
Still for that read-out and setting: under MT-ATP8 (UniProt P03928) stands 0.052 (inactive).
For the target PAXBP1 (UniProt Q9Y5B6), the log2 fold change is -0.026 (inactive).

Compound in another assay: CC1=C2C(=CC=C1)N=C(N(C2=O)C3=CC=CC=C3C)CN4C=NC5=C(N=CN=C54)N
Described as above. The procedure, abridged:
as §1
As for MYO10 (UniProt Q9HD67), the log2 fold change is 0.165 (inactive).
In the case of MYCBP2 (UniProt O75592), the log2 fold change was 0.017 (inactive).
The same measure, in the same setting: for MYBL2 (UniProt P10244) the value was -0.01 (inactive); for OPA1 isoform 2 (UniProt O60313), 0.038 (inactive); for PAPOLG (UniProt Q9BWT3), 0.064 (inactive).
In the case of NSA2 (UniProt O95478), the log2 fold change is -0.018 (inactive).
The same measure, in the same setting: under NR2C2 isoform 2 (UniProt P49116) stands -0.04 (inactive).
For NDUFA4 (UniProt O00483), the log2 fold change was -0.063 (inactive).
The same measure, in the same setting: for NSUN7 (UniProt Q8NE18) the value was 0.06 (inactive).
On the same count and under the same terms, for NUP188 (UniProt Q5SRE5) the value was 0 (inactive); for MYOM1 (UniProt P52179), -0.111 (inactive); for OGFR (UniProt Q9NZT2), 0.012 (inactive).
Still for that read-out and setting: for NNT (UniProt Q13423) the value was 0 (inactive).
As for MTFP1 (UniProt Q9UDX5), the log2 fold change is 0.03 (inactive).
The same measure, in the same setting: for NFKBIE (UniProt O00221) the value was 0.033 (inactive); for MXRA7 (UniProt P84157), -0.05 (inactive).
For the target OSBPL6 isoform 5 (UniProt Q9BZF3), the log2 fold change was 0.02 (inactive).
With NDC1 (UniProt Q9BTX1), the log2 fold change was 0.003 (inactive).
For the target MYLK (UniProt Q15746), the log2 fold change was -0.008 (inactive).
NUDT6 (UniProt P53370): the log2 fold change is -0.222 (inactive).
With PAGE2B (UniProt Q5JRK9), the log2 fold change was -0.031 (inactive).
On the same count and under the same terms, for NDUFAF5 (UniProt Q5TEU4) the value was 0.026 (inactive); for MSH2 (UniProt P43246), 0.028 (inactive).
Consider MT-ATP8 (UniProt P03928), for which the log2 fold change is 0.082 (inactive).
With PAXBP1 (UniProt Q9Y5B6), the log2 fold change was 0.026 (inactive).

Compound in another assay: Cc1sc2c(c1C)C(c1ccc(Cl)cc1)=N[C@@H](CC(=O)OC(C)(C)C)c1nnc(C)n1-2
The description is as above. In a few lines:
as §1
Regarding MYCBP2 (UniProt O75592), the log2 fold change was 0.005 (inactive).
On the same count and under the same terms, under MYBL2 (UniProt P10244) stands 0.047 (inactive); under OPA1 isoform 2 (UniProt O60313), 0.005 (inactive); under PAPOLG (UniProt Q9BWT3), 0.074 (inactive).
Still for that read-out and setting: for NSA2 (UniProt O95478) the value was -0.042 (inactive); for NR2C2 isoform 2 (UniProt P49116), 0.243 (inactive).
Same read-out and setting: for NDUFA4 (UniProt O00483) the value was 0.035 (inactive); for PAGE4 (UniProt O60829), -0.143 (inactive); for NOCT (UniProt Q9UK39), 0.021 (inactive).
Take NUP188 (UniProt Q5SRE5): the log2 fold change was -0.001 (inactive).
In the case of MYOM1 (UniProt P52179), the log2 fold change was -0.135 (inactive).
Still for that read-out and setting: for NR2F2 (UniProt P24468) the value was -0.008 (inactive).
For the target NRIP1 (UniProt P48552), the log2 fold change is -0.071 (inactive).
With OGFR (UniProt Q9NZT2), the log2 fold change was -0.038 (inactive).
NNT (UniProt Q13423): the log2 fold change is 0.015 (inactive).
On the same count and under the same terms, for P2RY1 (UniProt P47900) the value was -0.047 (inactive); for MTFP1 (UniProt Q9UDX5), 0.079 (inactive).
NUMB isoform 2 (UniProt P49757): the log2 fold change is -0.207 (inactive).
Consider NFKBIE (UniProt O00221), for which the log2 fold change was 0.081 (inactive).
NPLOC4 (UniProt I3L3I1): the log2 fold change is -0.101 (inactive).
MXRA7 (UniProt P84157): the log2 fold change is -0.106 (inactive).
On the same count and under the same terms, for OSBPL6 isoform 5 (UniProt Q9BZF3) the value was 0.023 (inactive); for PARD3B (UniProt Q8TEW8), 0.138 (inactive).
Consider NDC1 (UniProt Q9BTX1), for which the log2 fold change is 0.02 (inactive).
Same read-out and setting: under NUDT6 (UniProt P53370) stands 0.009 (inactive).
Same read-out and setting: under PAGE2B (UniProt Q5JRK9) stands -0.072 (inactive); under NDUFAF5 (UniProt Q5TEU4), -0.174 (inactive); under MSH2 (UniProt P43246), 0.001 (inactive).
OSBPL1A (UniProt Q9BXW6): the log2 fold change was -0.144 (inactive).
Same read-out and setting: for PAXBP1 (UniProt Q9Y5B6) the value was 0.057 (inactive).
